# Results: PubChem BioAssay AID588852 (The Scripps Research Institute Molecular Screening Center, 2011)
# The whole screen tested about 360,000 compounds, of which about 4,600 (1.3%) were called active. This excerpt belongs to a sample that is enriched for actives. A number with no mark means an inactive call.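 Rule for the calls: active = percent inhibition above its own plate's cutoff, namely the mean of that plate's compound wells plus 3 SD; inactive = the rest.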
# Molecular target: Muscarinic acetylcholine receptor M1 (Homo sapiens) (UniProt P11229)
# Experiment: human M1 muscarinic receptor antagonists, primary screen, CHO-K1 cells, Fluo-8 calcium fluorescence, 1536-well (AID 588852);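 note: peak over basal fluorescence ratio during 140 s after agonist addition; 0% = ACh EC80 plus DMSO and 100% = DMSO alone without agonist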
# Settings: CHO-K1 hM1, Fluo-8 calcium fluorescence, ACh EC80 antagonist; at 3 µM; hits give high values
# Sequence of Muscarinic acetylcholine receptor M1 (Homo sapiens) (P11229 whole entry, looked up): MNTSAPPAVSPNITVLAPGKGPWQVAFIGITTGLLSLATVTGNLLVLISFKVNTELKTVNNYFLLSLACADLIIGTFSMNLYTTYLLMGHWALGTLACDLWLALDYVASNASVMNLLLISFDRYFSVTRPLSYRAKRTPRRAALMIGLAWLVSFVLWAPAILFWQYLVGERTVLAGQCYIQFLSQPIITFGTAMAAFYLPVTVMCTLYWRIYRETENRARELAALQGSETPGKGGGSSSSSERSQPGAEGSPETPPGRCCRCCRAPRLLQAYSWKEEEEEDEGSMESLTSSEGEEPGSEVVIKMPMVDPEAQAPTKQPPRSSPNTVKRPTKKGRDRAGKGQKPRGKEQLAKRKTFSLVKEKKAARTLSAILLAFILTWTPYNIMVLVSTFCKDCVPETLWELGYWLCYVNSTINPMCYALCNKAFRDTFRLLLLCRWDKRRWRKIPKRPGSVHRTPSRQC
row,Structure (SMILES),inhibition
1,CN1CCN(c2ccc([N+](=O)[O-])c(Sc3nc4ccccc4[nH]3)c2)CC1,-0.69%
2,COC(=O)CCCCC1=CCC2C(=O)C=C(O)C2C1 (stereo not drawn),4.53%
3,COc1cccc(CN(C)C(=O)CC[C@H]2O[C@@H](n3cnc4c(NC(=O)c5ccccc5)ncnc43)[C@H](O)[C@@H]2O)c1,-19.1%
4,CC(=O)Nc1ccc(NC(=O)CSc2nnnn2C2CCCCC2)cc1,-17.6%
5,CC(C)NC(=O)NCCCCCCS(C)=O (stereo not drawn),-12%
6,COc1ccccc1N1CCN(CC(=O)NCCc2ccc(S(N)(=O)=O)cc2)CC1,4.39%
7,O=C(Nc1ccc(S(=O)(=O)N2CCCCC2)cc1)C1CC(=O)N(c2ccc(F)cc2)C1 (stereo not drawn),-6.03%
8,COc1cccc(NC(=O)COc2cccnc2[N+](=O)[O-])c1,-7.66%
9,Cc1ccc(S(=O)(=O)Nc2ccc3ncccc3c2)cc1,28.8% (active)
10,COc1ccccc1CNC(=O)c1ccc(Cl)c(S(=O)(=O)N2CCCC2)c1,-5.01%
11,CC(C)(C)n1nnnc1C(c1cccs1)N(Cc1cccnc1)CC1CCCO1 (stereo not drawn),79.4% (active)
12,O=C(c1ccc(-n2cnnn2)cc1)N1CCN(C(c2ccccc2)c2ccccc2)CC1,78.5% (active)
13,O=C(c1cc(Cl)cc(Cl)c1)N1CCC(=O)N(C(COCc2ccccc2)Cc2ccccc2)CC1 (stereo not drawn),7.3%
14,O=C(NC(Cc1ccc(O)cc1)C(=O)O)/C(=C/c1ccccc1)NC(=O)c1ccccc1 (stereo not drawn),-14.6%
15,C=CCOC(=O)C1=C[C@@H](c2ccc3c(c2)OCO3)C[C@@H](OCCCCO)O1,-1.17%
16,O=C(NCC(=O)N(Cc1cccs1)C(C(=O)NC1CCCCC1)c1ccco1)c1cccs1 (stereo not drawn),35.6% (active)
17,CN1CCC(OC(=O)COc2ccc(Cl)cc2Cl)CC1,51.8% (active)
18,CN(C)c1cc[n+](Cc2ccccc2)cc1,21.7%
19,Nc1c(C(=O)c2cccs2)sc2nsc(SCCN3CCCCC3)c12,44.1% (active)
20,CC(=O)Nc1ccc(-c2cn3cccnc3n2)cc1,-2.56%

row,Structure (SMILES),inhibition
1,CC(CCc1ccccc1)NC(=O)c1cnc(Cl)c(Cl)c1 (stereo not drawn),2.23%
2,COc1ccccc1C(CNC(=O)c1cccc(NS(=O)(=O)c2ccc(Br)cc2)c1)N(C)C (stereo not drawn),99.2% (active)
3,CCC1Oc2ccccc2N(CC(=O)NCCCN2CCN(CC)CC2)C1=O (stereo not drawn),-1.31%
4,CCCOc1ccc(F)cc1-c1cc(C(=O)Nc2ccc(F)cc2)[nH]n1,34.5% (active)
5,CCOc1ccc(NC(=O)COc2ccc(S(=O)(=O)N3CCCC3)cc2)cc1,16%
6,CN(CC(=O)NCCc1ccccc1)S(=O)(=O)c1cnc[nH]1,-5.57%
7,O=C(NCC(O)c1nc2ccccc2[nH]1)c1ccc(Br)cc1 (stereo not drawn),-13.3%
8,CCOc1ccc(NC(=O)CN(C)C(=O)c2cccc(S(=O)(=O)N3CCCC3)c2)cc1OCC,7.19%
9,CCN1C(=O)C(C(=O)NC(C)c2ccccc2)C2CC1(C)Oc1ccccc12 (stereo not drawn),-3.28%
10,CC(=O)c1c(C)[nH]c(C(=O)COC(=O)c2cccc(S(=O)(=O)N(C)c3ccccc3)c2)c1C,57% (active)
11,O=C(Nc1ccc(F)cc1)C1CCN(C(=O)c2ccc([N+](=O)[O-])cc2)CC1,-0.31%
12,Cc1sc2ccccc2c1CNC[C@H]1O[C@@H](n2ccc(=O)[nH]c2=O)[C@H](O)[C@@H]1O,-6.07%
13,Cn1nnnc1SCC(=O)N1CCN(C(c2ccccc2)c2ccccc2)CC1,-2.38%
14,COc1cc(NC(=O)COc2ccccc2Cl)ccc1NC(=O)C(C)C,6.01%
15,O=C(NCc1ccc2c(c1)OCO2)c1cc2c(s1)CS(=O)(=O)C2,4.31%
16,Cc1c(C)n(Cc2ccc(Cl)cc2)c2ccc(C(=O)NCCCN3CCOCC3)cc12,12.4%
17,COc1ccccc1NC(=S)N1CCC(NC(=O)C23CC4CC(CC(C4)C2)C3)CC1,-7.97%
18,CC1CCCN(CCOCCOc2ccccc2-c2ccccc2)C1 (stereo not drawn),5.61%
19,O=C(NCC(=O)N(CC1CCCO1)C(C(=O)NC1CCCCC1)c1ccccc1)c1ccco1 (stereo not drawn),-7.84%
20,O=C(CSc1nc2ccccc2c(=O)n1CCCO)NC1CC1,-2.1%

row,Structure (SMILES),inhibition
1,CN(CCO)C(=O)c1nc[nH]c1C(=O)N(C)Cc1ccccc1,-4.9%
2,Cn1c(SCC(=O)N2CCCCC2)nc2c(c1=O)SCC2,17.4%
3,COc1cccc(NC(=O)CN(C)C(=O)c2cc(Cl)nc3ccccc23)c1,-8.88%
4,CCN(Cc1ccncc1)C(=O)c1cccc(S(=O)(=O)N2CCOCC2)c1,-4%
5,CC(C)CN1CCC1(C)C(=O)Nc1ccc(OC(F)F)cc1 (stereo not drawn),1.99%
6,CC(C)CC(=O)Nc1ccc(Cc2ccncc2)cc1,-16.9%
7,Nc1ncnc2c1ncn2[C@@H]1O[C@H](C(=O)NS(=O)(=O)c2c(Cl)nc3sccn23)[C@@H](O)[C@H]1O,-32.1%
8,CCN(CC)S(=O)(=O)c1ccc(OC(C)C)c(N)c1,-11.4%
9,FC(F)(F)c1cccc(NC(=S)Nc2cccc(Cl)c2)c1,27.5% (active)
10,O=C(N=C1SC2CS(=O)(=O)CC2N1c1ccccc1)c1ccccc1 (stereo not drawn),-9.89%
11,Cc1cc(C)cc(NC(=O)C(OC(=O)c2ccc(O)cc2)c2ccccc2)c1 (stereo not drawn),29.5% (active)
12,CC(=O)Nc1ccc(NC(=O)[C@@H](NC(=O)c2cccc(C)c2)C(C)C)cc1,-11.7%
13,O=C(Nc1cccc2ccccc12)c1[nH]c(-c2ccccc2)c2c1C(=O)N(C1CC1)C2=O,-24.4%
14,COc1ccc(CNS(=O)(=O)c2ccc(NC(=O)N3CCCCC3)cc2)cc1,33.3% (active)
15,CCOc1ccc(CN(Cc2ccco2)C(c2cccs2)c2nnnn2C(C)(C)C)cc1 (stereo not drawn),18.8%
16,O=C(/C=C/[C@H]1O[C@@H](n2ccc(=O)[nH]c2=O)[C@H](O)[C@@H]1O)NCc1ccccn1,-44.8%
17,CCS(=O)(=O)Nc1ccc(C2=NN(S(=O)(=O)c3ccc(F)cc3)C(c3ccco3)C2)cc1 (stereo not drawn),-7.75%
18,OCCC1CN(Cc2ccc3nsnc3c2)CCN1C1CCCC1 (stereo not drawn),45.8% (active)
